For 40 compounds, growth results are on record in PubChem BioAssay (NCI).

About 83,000 compounds went through this panel and 20% of them were active in at least one assay; those are over-represented in the sample as a whole.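 Assay: single dose, 48 h. Readout: percent growth (0 = no net growth; negative = cell death). Active: <10.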 The source made the active and inactive calls.

The test system of the experiment is OVCAR-3 ovarian. The experiment can be described thus: NCI-60 one-dose screen, 48 h (100 = growth as untreated, 0 = no growth, -100 = all killed). Conditions: 10 µM unless noted.
For the compound `CC(=O)OC[C@]12CC[C@@H]([C@@H](C)c3nnc(-c4ccncc4)o3)[C@@H]1[C@H]1CC[C@@H]3[C@@]4(C)CC[C@H](OC(C)=O)C(C)(C)[C@@H]4CC[C@@]3(C)[C@]1(C)CC2`, the growth is 80.9% (inactive).

Consider `CCN(CC)c1ccc(/C=N/NC(=O)Cc2ccc(Nc3ccnc(C(F)(F)F)c3)cc2)c(O)c1`, for which the growth is 32.4% (inactive).

On to `Cc1cc2c(cc1C)N(C(=O)CCl)CC(=O)N2`, for which the growth was 6.17% (active).

Take `C#CC#CC#CC#CC#CC#CC#CC#CC[C@@H]1OC[C@@H](COC(=O)O[C@@H](C(=O)O[C@H]2C[C@@]3(O)[C@@H](OC(=O)c4ccccc4)[C@@H]4[C@]5(OC(C)=O)CO[C@@H]5C[C@H](O)[C@@]4(C)C(=O)[C@H](OC(C)=O)C(=C2C)C3(C)C)[C@@H](NC(=O)c2ccccc2)c2ccccc2)O1`: the growth was 100% (inactive).

Turning to `CCN1C(=O)N(CC)C2C1NN=c1s/c(=C\c3cnc(C)n3C)c(=O)n12` (stereo not given), the growth was -17.6% (active).

Consider `C/C=C(\C)C(=O)N[C@H]1C(O)C[C@]2(C)C3CC[C@@]4(C)C(CC[C@@H]4C(C)N(C)C)C3CCC2C1O` (stereo not given in full), for which the growth was 33.5% (inactive).

In the case of `C#Cc1cccc(Nc2nc(C)nc3cc(NC(=O)CCl)ccc23)c1`, the growth was -88.2% (active).

As to `CSc1nn2c(-c3ccc4ccccc4c3)ccnc2c1C#N`, the growth was -26% (active).

For the compound `CCN(CC)CCCOc1ccc2ncnc(Nc3ccc(Oc4cccc(C(F)(F)F)c4)c(Cl)c3)c2c1`, the growth is -34.8% (active).

On to `O=C1/C(=C\c2ccccn2)c2ccccc2N1c1c(Cl)cccc1Cl`, for which the growth is 27.4% (inactive).

`CCOC(=O)c1c(C)c2c(n1Cc1ccccc1)CSCC2=O`: the growth is -2.49% [100 µM] (active).

On to `O=C(CN1CCN(c2cc3c(cc2F)c(=O)c(C(=O)O)cn3C2CC2)CC1)N/N=C/c1ccco1`, for which the growth is 107% (inactive).

With `Clc1ccc(-c2cc(-c3ccccc3)nc(NCCNc3ccnc4cc(Cl)ccc34)n2)cc1`, the growth was -90.6% (active).

With `N#C/C(=C\C=C\c1ccc(-c2cc(Cl)ccc2Cl)o1)c1nc2ccccc2s1`, the growth was 105% (inactive).

Consider `COc1cc(OC)c(C(=O)C(CN(C)C)CN(C)C)cc1OC`, for which the growth is 1.07% (active).

With `CCn1cc(CNc2ccc(C(=O)Nc3cc4cc(OC)c(OC)cc4c(C)n3)cc2)cn1`, the growth is 54.8% (inactive).

Take `N#Cc1c(-c2ccccc2)nc(SCc2nnc(-c3ccc(Cl)cc3)o2)[nH]c1=O`: the growth is 103% (inactive).

For `O=P(O)(O)OCC1OC(n2cnc3c(NCc4ccco4)ncnc32)C(O)C1O` (stereo not given), the growth is -72% (active).

As for `CCN(CC)CCCN1C(=O)c2c(c(C)c3c(oc4ccc(O)cc43)c2C)C1=O`, the growth was 55.7% (inactive).

`O=[N+]([O-])c1ccc(-c2cn3nc(-c4c[nH]c5ccccc45)sc3n2)cc1`: the growth was 109% (inactive).

`Cc1nc2ccccc2c(/C=C/c2ccccc2)c1C(=O)/C=C/c1ccccc1`: the growth was 3.37% (active).

On to `O=C1Nc2c(C(=O)O)cccc2/C1=N/c1n[nH]c(=S)s1`, for which the growth was 99.1% (inactive).

For the compound `CC(=O)Oc1ccc(OC(C)=O)c2ccccc12`, the growth is 59.7% (inactive).

For the compound `COC(=O)/C=C1/SC(=Nc2ccc([N+](=O)[O-])cc2)N(CCc2c[nH]c3ccc(O)cc23)C1=O`, the growth was 50.9% (inactive).

`[2H]C([2H])([2H])Oc1ccc(F)cc1/C=C/C(=O)/C=C(/C=C/c1cc(F)ccc1OC([2H])([2H])[2H])OB(F)F`: the growth was 42.1% (inactive).

Turning to `Nc1c(C(=O)Nc2cccc(Cl)c2)sc2nc3c(cc12)CCCC3`, the growth was 103% (inactive).

Regarding `NS(=O)(=O)c1ccc(C(=O)NN2C(=O)c3c(Br)c(Br)c(Br)c(Br)c3C2=O)cc1`, the growth is 105% (inactive).

For `Cc1c(Cl)cccc1C(=O)Nc1nc2c(s1)CN(C(=O)c1ccc(C(F)(F)F)cc1)CC2`, the growth is 0.113% (active).

As to `CCCCCN(CCCCC)CC(O)c1cc(C)c2ccc3cc(C(C)C)ccc3c2c1` (stereo not given), the growth was -47.7% (active).

Regarding `CCC1S/C(=N\N=C(\C)c2cc3cc(Cl)ccc3o2)N(c2ccccc2)C1=O` (stereo not given), the growth is 75.5% (inactive).

On to `CN1C(=O)/C(=C/c2ccc(C(=O)Nc3ncc(Cc4cccc(Cl)c4)s3)cc2)SC1=S`, for which the growth was 69% (inactive).

Turning to `O=C(NCc1cccc(CNC(=O)Nc2nc3ccccc3[nH]2)c1)Nc1nc2ccccc2[nH]1`, the growth is -42.3% (active).

As to `COc1ccc(Cn2cc3c(c2-c2ccccc2)CCc2cnoc2-3)cc1`, the growth is -11.5% (active).

Turning to `Cc1ccc(CNc2c3ccccc3nc3ccccc23)cc1`, the growth was 34.1% (inactive).

`FC(F)(F)c1ccc(Cn2cc(CSc3nc4ccccc4s3)nn2)cc1`: the growth was 105% (inactive).

With `COc1cc(OC)c2sc(-c3ccc(-n4cncc4-c4cc(OC)c(OC)c(OC)c4)cc3)nc2c1`, the growth was 35.1% (inactive).

For the compound `C#CCn1cnc2cnc(Nc3cccc(NC(=O)C=C)c3)nc21`, the growth was 104% [6.25 µM] (inactive).

Regarding `CC(=O)/C(=C/c1ccc([N+](=O)[O-])cc1)C(=O)c1ccccc1`, the growth is 96.5% (inactive).

Regarding `CCOC(=O)/C=C1\S/C(=N\Nc2cc(=O)[nH]c3ccccc23)N(c2ccccc2)C1=O`, the growth was 104% (inactive).

As to `Cc1ccc(/C=C/C(=O)c2ccc(-n3cc(CN4CCN(c5cc6c(cc5F)c(=O)c(C(=O)O)cn6C5CC5)CC4)nn3)cc2)cc1`, the growth was 96% (inactive).
